Source: PubChem BioAssay (Tox21)
Records with an inconclusive call do not appear. A call without a number means that no potency is given here. Active and inactive are the calls of the source. The call rests on the fitted dose curve; in most records, active means well fitted cell-killing curve with a large enough effect in the repeat runs; inconclusive means weak or mixed curves, or effect the other way; inactive means no such curve, though single readings can be large or run the other way.

experiment: qHTS assay for small molecule activators of the heat shock response signaling pathway - cell viability counter screen (AID 743209); conditions: HSE-bla HeLa viability, CellTiter-Glo luminescence, 5 h; series mostly up to 62.6 µM; activity change, negative = cytotoxicity: at the top concentration; further: nearly all actives have a fitted effect of over 50% in size
Source text: U.S. Tox21 Program National Center for Advancing Translational Sciences [NCATS] NIH Chemical Genomics Center [NCGC] U.S. Environmental Protection Agency [EPA] National Institutes of Environmental Health Sciences [NIEHS] National Toxicology Program [NTP] U.S. Food and Drug Administration [FDA] Tox21 Assay Overview: Various chemicals, environmental and physiological stress conditions may lead to the activation of heat shock response/ unfolded protein response (HSR/UPR). There are three heat shock transcription factors (HSFs) (HSF-1, -2, and -4) mediating transcriptional regulation of the human HSR. To identify the compounds that activate HSR signaling, HSE-bla HeLa cell line (Invitrogen, Carlsbad, CA, USA) containing a beta-lactamase reporter gene under the control of the heat shock response elements was used to screen Tox21 10K compound library. The cytotoxicity of the Tox21 compound library against the HSE-bla HeLa cell line was tested in parallel by measuring the cell viability using CellTiter-Glo assay (Promega, Madison, WI) in the same wells.
Tox21 Assay Protocol Summary: The CellSensor HSE-bla HeLa cells (Invitrogen, Carlsbad, CA, USA) were dispensed at 1500 cells/6uL/well into 1536-well black wall/clear bottom plates using a Multidrop combi (Thermo Fisher Scientific, Waltham, MA) dispenser. After the assay plates were incubated at 37 C and 5% CO2 overnight, 23 nL of compounds dissolved in DMSO, positive controls or DMSO only was transferred to the assay plate by a Pintool station (Kalypsys, San Diego, CA). The plates were incubated at 37 C for 5 h. After 1 uL of LiveBLAzerTM B/G FRET substrate was added using a Flying Reagent Dispenser (FRD, Beckman Coulter, Indianapolis, IN, USA), the plates were incubated at room temperature for 2.5 h, and fluorescence intensity was measured by an Envision plate reader (PerkinElmer, Shelton, CT). For cell viability readout that measures cytotoxicity, 3 ul/well of CellTiter-Glo reagent was added into the assay plates using a FRD. After 30 min incubation at room temperature, the luminescence intensity in the plates was measured using a ViewLux (PerkinElmer) plate reader.

Row | SMILES | Potency | activity change, negative = cytotoxicity
1 | c1cnc2c(c1)ccc1cccnc12 | inactive | –
2 | Cc1cc(C)c(O)c(C)c1 | inactive | –
3 | O=c1c(O)c(-c2ccc(O)c(O)c2)oc2cc(O)cc(O)c12 | inactive | –
4 | CC(=O)C(C)C | inactive | –
5 | O=[N+]([O-])c1ccccc1C(F)(F)F | inactive | –
6 | O=c1n(CCCN2CCN(c3cccc(Cl)c3)CC2)nc2ccccn12 | inactive | –
7 | CC(C=O)Cc1ccc(C(C)(C)C)cc1 (stereo not given) | – | -3.72% (inactive)
8 | CCCOC(=O)NCCCN(C)C | inactive | –
9 | CS(=O)(=O)c1ccc(Cl)cc1 | inactive | –
10 | CCCCC(=O)O | inactive | –
11 | O=C1O[C@H]([C@H](O)CO)C(O)=C1O | inactive | –
12 | C[n+]1ccn(CCO)c1 | inactive | –
13 | CCCCCCCCCCCC(=O)N(C)CC(=O)O | inactive | –
14 | CC(=O)OC(C)(C)C1CC=C(C)CC1 (stereo not given) | inactive | –
15 | NC(=O)NC(N)=O | inactive | –
16 | CC(=O)OCc1ccc2c(c1)OCO2 | inactive | –
17 | CC(CN1c2ccccc2Sc2ccccc21)N(C)C (stereo not given) | inactive | –
18 | N[C@@H](Cc1cc(I)c(Oc2ccc(O)c(I)c2)c(I)c1)C(=O)O | inactive | –
19 | Brc1ccc(Oc2ccc(Br)cc2)cc1 | inactive | –
20 | Cc1nnc(NS(=O)(=O)c2ccc(N)cc2)s1 | inactive | –

Row | SMILES | Potency | activity change, negative = cytotoxicity
21 | Nc1cccc(N)n1 | inactive | –
22 | CC(C)=CCC/C(C)=C/C=O | inactive | –
23 | O=[N+]([O-])c1cc(C(F)(F)F)ccc1Cl | inactive | –
24 | COc1cc(NC(=O)CC(C)=O)c(OC)cc1Cl | inactive | –
25 | CC(C)(CO)CO | inactive | –
26 | CC1(C)C(=O)N(Cl)C(=O)N1Cl | inactive | –
27 | Cc1cccc(C)c1[N+](=O)[O-] | inactive | –
28 | CCCCCCC(=O)O | inactive | –
29 | O=C(NCC1CCCCN1)c1cc(OCC(F)(F)F)ccc1OCC(F)(F)F (stereo not given) | – | 4.1% (inactive)
30 | CC(C)(C)NC[C@H](O)COc1nsnc1N1CCOCC1 | inactive | –
31 | CC/C(C)=N/O | inactive | –
32 | C[Si](C)(C)N[Si](C)(C)C | – | 11% (inactive)
33 | Cc1ccccc1C=O | inactive | –
34 | OCc1ccc(Cl)cc1Cl | inactive | –
35 | COc1ccc(N)c(OC)c1 | inactive | –
36 | CC(=O)OC/C=C(\C)CCC=C(C)C | inactive | –
37 | O=Cc1ccc(CO)o1 | inactive | –
38 | CCCCCCCC(=O)O | inactive | –
39 | O=C(O)C1=NN(c2ccc(S(=O)(=O)O)cc2)C(=O)C1 | inactive | –
40 | CC1=CC(=O)CC(C)(C)C1 | inactive | –
